Consider 39 sequences from the supplement of paper PMC6555819.

One assay relates to PPARg:RXRa 30nM:10nM, anti-RXR (NR concentration 30 nM, RXRa partner concentration 10 nM). Kind of assay: PBM binding z-score (relative to random genomic background probes); higher = stronger binding; sequences stand for … in GC…GCGATTGACAGCGTAGAATGAAGG
In short, it runs like this: (§1)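 Custom Agilent 4×180K protein-binding microarrays carried double-stranded probes, each with a 34-nt variable region. These regions held direct-repeat seeds, single-nucleotide variants, half-site ablations and random human genomic background sequences. Ligand-free nuclear receptor dimers were incubated on the arrays for 1 h, antibodies against each partner (one per run) detected binding, and scanned fluorescence was regression-normalized. Binding z-scores take the random background probes as reference.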
On to CCTACTGGGCCAACGTCATTGATCAGTCAAAGCA, for which the PBM binding z-score was -0.362.

The sequence CCGACTCGGGCAGAAAGGTTACCATACCATCCGG came in with a PBM binding z-score of 0.663.

As for CCTTCTGGGCCACGAAAGGTCATTGATTCAGTGA, the PBM binding z-score is 1.82.

As for ACTAGCAGGCCGAGGGTCACTCAAGATTAGTCCG, the PBM binding z-score worked out at 2.21.

Turning to CCTATTAGTTGACCATAAGGGCAACCGAAGCTCG, the PBM binding z-score was -0.00379.

In turn, ACTATTAGTTGACTTACGGCAACCGATACGACGC yielded a PBM binding z-score of 0.212.

CCGGCTAGGTCAATGGTCAGCTAAAGCAGCTCGC gave a PBM binding z-score of 1.63.

The sequence TCTAGCAGGCCAGAGGGTCGCTCAAGAGGTACGG returned a PBM binding z-score of 1.69.

In the case of ACTTCCGGGTCAACGAGGTTATAGCACGCGTATA, the PBM binding z-score was determined as 2.51.

In turn, CCGACTGAGGCATAAGGTTACCATAAGCCAGCCC yielded a PBM binding z-score of -0.0351.

GGAACGAGGGCAAGTTGACAGCAGAGTTTGATGG gave a PBM binding z-score of 0.346.

CCAGACTGGTGAGAAGGTAACTCAGCCTCGATTA had a PBM binding z-score of -0.431.

In turn, CGTCCAAGGTCAGAGAGGTCAGTGGATGCCGAGT gave a PBM binding z-score of 1.09.

In turn, TCGGACAGGTGAAGGTAACTCAGGTACGCAGTCG showed a PBM binding z-score of 2.75.

GCTATTAGTTGAAAGGGCAACCGAATGATTCTCG came in with a PBM binding z-score of 2.39.

Take ACAGACAGGTGATGAAGGTGACTCAGGCTATCAT: the PBM binding z-score is -0.1.

Take ACTATTAGTTGAGACGATGGCAACCGATAGGTTG: the PBM binding z-score was found to be 0.0135.

As for ACACCAAGGTGATCGTGAGGTCGTTGATACTAAC, the PBM binding z-score is -0.275.

TGAATGAGGTTATAAAATCAGGGAACGTTGCAAA gave a PBM binding z-score of 0.684.

In turn, TATACAGGGTCAAAAGCCAGAGTACGAATGTCGA had a PBM binding z-score of 3.42.

ACTTACGGGTCACCGAGGTTATAGCACGCGTATA came in with a PBM binding z-score of 3.18.

TCTGGTAGGTCAGTTGGTCAGCTAACGAGCTGCC registered a PBM binding z-score of 2.4.

For AATACAGCGTCATCGTAGGCCAGAGTACGCACAG, the PBM binding z-score was -0.189.

For the sequence CGTCAAAGTTCAACTCAGGTAACGTAAAGCACGC, the PBM binding z-score stood at 2.08.

ATATGTAGGTTAAGGGTGATTCAGGTTGGTTCGC had a PBM binding z-score of 8.53.

On to CCAGACAGGTGAAAGATAACTCAGTCTGGTACGC, for which the PBM binding z-score turned out to be 0.306.

Regarding TCTAGTTGATCAAAGGTCACACACTCGAAATGCG, the PBM binding z-score amounted to 7.94.

TCTCGGAGGACAGGAAGGTCAGAGCTTTCCAGAG returned a PBM binding z-score of 2.39.

In turn, CTCTAAAGGTCGGTTGAGGTGAGTATACGGATAA came in with a PBM binding z-score of 0.122.

CGTCCAAGGTCAGAGAGGTTAGTGAATGCCGAGT yielded a PBM binding z-score of 0.275.

CCGACTGCGGCAAGGTTACCATAACGCACAGCCA displayed a PBM binding z-score of -0.715.

With CCTAGCAGGACAATCTGGGTCACTCAAGGCTTGA, the PBM binding z-score stood at 0.245.

Sequence AGGCAAAGTTCACTAGGTAACGTAAGATTCAGCT had a PBM binding z-score of 2.78.

In the case of CTCGAAAGGACGGTTGAGGTGAGTATACGGATAA, the PBM binding z-score came out at 0.0534.

Turning to CGAACGAGGGCATGAGTCGATAGCAAATGCCGAT, the PBM binding z-score stood at 0.37.

In the case of CCTACTTGGCCAAAAAGGTCATTGATGCCGATAA, the PBM binding z-score was found to be 0.755.

CCTACTGGGCCATCAGGTCATTAATATCAACGTT showed a PBM binding z-score of 0.96.

TCTAGTTGGTCAGGGAGGTCACACACGACGGGTA registered a PBM binding z-score of 3.27.

Consider GCTAGCAGGCCAATTGGGTCACTCAATGACGGGC, for which the PBM binding z-score is -0.473.

Another assay deals with PPARg:RXRa 90nM:30nM, anti-RXR (NR concentration 90 nM, RXRa partner concentration 30 nM). The description is as above. The method in brief: as §1
For CCTACTGGGCCAACGTCATTGATCAGTCAAAGCA, the PBM binding z-score is 0.3.

Regarding CCGACTCGGGCAGAAAGGTTACCATACCATCCGG, the PBM binding z-score was determined as 1.76.

Consider CCTTCTGGGCCACGAAAGGTCATTGATTCAGTGA, for which the PBM binding z-score is 3.94.

Turning to ACTAGCAGGCCGAGGGTCACTCAAGATTAGTCCG, the PBM binding z-score was determined as 4.78.

In the case of CCTATTAGTTGACCATAAGGGCAACCGAAGCTCG, the PBM binding z-score was determined as 1.03.

On to ACTATTAGTTGACTTACGGCAACCGATACGACGC, for which the PBM binding z-score was 0.113.

As for CCGGCTAGGTCAATGGTCAGCTAAAGCAGCTCGC, the PBM binding z-score stood at 4.03.

For the sequence TCTAGCAGGCCAGAGGGTCGCTCAAGAGGTACGG, the PBM binding z-score was 1.37.

Sequence ACTTCCGGGTCAACGAGGTTATAGCACGCGTATA had a PBM binding z-score of 4.51.

CCGACTGAGGCATAAGGTTACCATAAGCCAGCCC: the PBM binding z-score was determined as 0.852.

The sequence GGAACGAGGGCAAGTTGACAGCAGAGTTTGATGG displayed a PBM binding z-score of 0.686.

As to CCAGACTGGTGAGAAGGTAACTCAGCCTCGATTA, the PBM binding z-score is -0.102.

For CGTCCAAGGTCAGAGAGGTCAGTGGATGCCGAGT, the PBM binding z-score stood at 2.58.

Sequence TCGGACAGGTGAAGGTAACTCAGGTACGCAGTCG displayed a PBM binding z-score of 1.87.

The sequence GCTATTAGTTGAAAGGGCAACCGAATGATTCTCG came in with a PBM binding z-score of 4.05.

Sequence ACAGACAGGTGATGAAGGTGACTCAGGCTATCAT returned a PBM binding z-score of 0.274.

For ACTATTAGTTGAGACGATGGCAACCGATAGGTTG, the PBM binding z-score was -0.0627.

Turning to ACACCAAGGTGATCGTGAGGTCGTTGATACTAAC, the PBM binding z-score is 0.0177.

For TGAATGAGGTTATAAAATCAGGGAACGTTGCAAA, the PBM binding z-score came out at 1.09.

The sequence TATACAGGGTCAAAAGCCAGAGTACGAATGTCGA displayed a PBM binding z-score of 5.08.

ACTTACGGGTCACCGAGGTTATAGCACGCGTATA gave a PBM binding z-score of 5.44.

On to TCTGGTAGGTCAGTTGGTCAGCTAACGAGCTGCC, for which the PBM binding z-score is 2.47.

Consider AATACAGCGTCATCGTAGGCCAGAGTACGCACAG, for which the PBM binding z-score is -0.519.

In turn, CGTCAAAGTTCAACTCAGGTAACGTAAAGCACGC had a PBM binding z-score of 4.01.

For the sequence ATATGTAGGTTAAGGGTGATTCAGGTTGGTTCGC, the PBM binding z-score was 9.45.

In turn, CCAGACAGGTGAAAGATAACTCAGTCTGGTACGC had a PBM binding z-score of 1.

In turn, TCTAGTTGATCAAAGGTCACACACTCGAAATGCG showed a PBM binding z-score of 8.62.

TCTCGGAGGACAGGAAGGTCAGAGCTTTCCAGAG yielded a PBM binding z-score of 1.78.

For the sequence CTCTAAAGGTCGGTTGAGGTGAGTATACGGATAA, the PBM binding z-score came out at 0.958.

As for CGTCCAAGGTCAGAGAGGTTAGTGAATGCCGAGT, the PBM binding z-score was determined as 1.48.

Take CCGACTGCGGCAAGGTTACCATAACGCACAGCCA: the PBM binding z-score is -0.26.

In turn, CCTAGCAGGACAATCTGGGTCACTCAAGGCTTGA displayed a PBM binding z-score of 1.56.

With AGGCAAAGTTCACTAGGTAACGTAAGATTCAGCT, the PBM binding z-score turned out to be 5.21.

Consider CTCGAAAGGACGGTTGAGGTGAGTATACGGATAA, for which the PBM binding z-score is -0.244.

As for CGAACGAGGGCATGAGTCGATAGCAAATGCCGAT, the PBM binding z-score stood at 1.93.

On to CCTACTTGGCCAAAAAGGTCATTGATGCCGATAA, for which the PBM binding z-score was determined as 1.87.

CCTACTGGGCCATCAGGTCATTAATATCAACGTT had a PBM binding z-score of 3.01.

The sequence TCTAGTTGGTCAGGGAGGTCACACACGACGGGTA registered a PBM binding z-score of 3.23.

GCTAGCAGGCCAATTGGGTCACTCAATGACGGGC displayed a PBM binding z-score of 0.444.
